# Experimental data as given in PubChem BioAssay AID588350 (The Scripps Research Institute Molecular Screening Center, 2011).
# Out of some 1,900 compounds screened, about 1,200 (63%) were called active.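 The calls were made as follows: active = mean activation above the mean of solvent-only control wells plus 3 SD (cut at about 22% in these data); inactive = the rest.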 The set was probably picked from earlier hits. Only a sample is shown.
# Assay: GAA30 FXN promoter activators, confirmation, counter-screen for GAA850 frataxin promoter activator project, cell-based, luminescence, HEK293, lucGAA30, triplicate (AID 588350);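 also: counterscreen of GAA850 promoter hits where activity marks nonselective or luminescence artifacts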
# Conditions: HEK293 lucGAA30 FXN promoter luciferase, 24 h; at 6 µM; hits give high values; DMSO = 0%, 5 µM ipriflavone = 100%
row,Structure (SMILES),activation
1,CN(C)S(=O)(=O)c1ccc2oc(SCC(=O)Nc3ccccc3F)nc2c1,127% (active)
2,O=C(NC1CCCC1)c1cc(-c2ccccc2)on1,161% (active)
3,CCN(C[C@H]1N[C@@](CC)(C(=O)OC)[C@H]2C(=O)N(Cc3ccccc3)C(=O)[C@@H]12)S(=O)(=O)c1ccc(C(F)(F)F)cc1,22.6% (active)
4,Cc1nnc(Sc2nc3c(c(=O)[nH]c(=O)n3C)n2Cc2ccccc2)s1,12.3% (inactive)
5,Cc1ccc(C(=O)NNc2ncnc3ccccc23)cc1,79.1% (active)
6,CN(C)C(=S)N=c1ssc(=S)n1Cc1ccco1,12.5% (inactive)
7,Cc1cc(C)n2nc(CNS(=O)(=O)c3c(F)c(F)c(F)c(F)c3F)nc2n1,21.4% (inactive)
8,Cc1ccc(NC(=O)c2sc3nc(N)c(C#N)cc3c2N)cc1,61.2% (active)
9,CCOc1ccc(N2C(=O)CC(N(CCc3ccc(OC)c(OC)c3)C(=S)Nc3ccccc3)C2=O)cc1 (stereo not drawn),-9.82% (inactive)
10,Cc1cc(OCc2cc(C(=O)NCc3cc(C(C)C)no3)no2)cc(C)c1Cl,110% (active)
11,CC(C)(C)c1ccc(C(=O)NCc2ccco2)cc1,102% (active)
12,COc1ccc(-c2csc(Cc3nc(O)cs3)n2)cc1,-53.3% (inactive)
13,CCOc1ccc(Nc2oc(Cc3ccccc3)nc2C#N)cc1,58.9% (active)
14,CN1C(=O)/C(=C\c2cc(Br)cs2)c2ccccc21,102% (active)
15,O=c1oc2ccccc2cc1-c1csc(Nc2ccc(O)cc2)n1,148% (active)
16,O=c1[nH]cnc2c1c(-c1ccccc1)cn2-c1ccc(F)cc1,11.4% (inactive)
17,CC1(Cc2cccc(C#N)c2)C(=O)Nc2ccc(-c3cccc(C(F)(F)F)c3)cc21 (stereo not drawn),10.6% (inactive)
18,Cc1ccc(-c2nc3ccccc3[nH]c2=O)cc1,101% (active)
19,CCC1(CC)Cc2ccccc2-c2nc(CCl)[nH]c(=O)c21,-4.18% (inactive)
20,CCCCn1c(SCC(=O)NCCc2ccc(OC)c(OC)c2)nc2c1c(=O)n(C)c(=O)n2C,26.9% (active)
21,C=C1c2c(Cl)ccc(O)c2C(O)=C2C(=O)[C@]3(O)C(O)=C(C(N)=O)C(=O)[C@@H](N(C)C)[C@@H]3[C@@H](O)C12 (stereo partly drawn),18.7% (inactive)
22,Fc1ccc2nc(N3CCCCC3)sc2c1,95.9% (active)
23,CCc1ccc(N(C(=O)c2csnn2)C(C(=O)NC2CCCCC2)c2ccncc2)cc1 (stereo not drawn),26.5% (active)
24,CC(C)c1cc(C(=O)N/N=C/C(Br)=C/c2ccccc2)n[nH]1,-1.66% (inactive)
25,O=C(CSc1cccc2cccnc12)N/N=C/c1cccnc1,-15.3% (inactive)

row,Structure (SMILES),activation
1,CSc1nc(N)c(C#N)c(-c2ccccc2Cl)c1C#N,25.8% (active)
2,COc1cc(C#Cc2ccc3cc(CCCO)oc(=O)c3c2)cc(OC)c1,7.14% (inactive)
3,COC(=O)c1ccc(CSc2nc3ccccc3c(=O)n2-c2cccc(OC)c2)o1,19.9% (inactive)
4,O=C(COc1ccc(Cl)cc1Cl)NCCCNC(=O)c1cnccn1,11.8% (inactive)
5,Cc1ccc2cc(/C=N/Nc3ccc(C(=O)O)cc3)c(Cl)nc2c1,109% (active)
6,Cn1c(=O)n(C)c2cc(S(=O)(=O)N3CCCc4ccccc43)ccc21,1.6% (inactive)
7,COc1ccc(C2Nc3ccccc3C(=O)N2c2ccc(Cl)cc2)cc1Cn1cc([N+](=O)[O-])cn1 (stereo not drawn),92.3% (active)
8,CC1(C(=O)NCc2cccc3ccccc23)CCN1Cc1ccc(-c2ccccc2)o1 (stereo not drawn),24.2% (active)
9,O=[N+]([O-])c1ccc(C=Nc2ccc(Cl)cc2Cl)s1,-6.04% (inactive)
10,O=C(CC1NCCc2ccccc21)Nc1cccc(Cl)c1 (stereo not drawn),69% (active)
11,COCCn1c(=NC(=O)c2ccccc2[N+](=O)[O-])sc2cc(S(C)(=O)=O)ccc21,51.5% (active)
12,N#CCSc1nc2ccccc2c(=O)n1-c1ccccc1,16.1% (inactive)
13,COc1ccccc1N1CCN(C(=O)c2cc(-c3ccc(Br)cc3)on2)CC1,-9.05% (inactive)
14,Cc1cc(=O)oc(C)c1C(=O)NCc1ccc(F)cc1,14.5% (inactive)
15,COc1ccc(-n2cc(-c3ccccc3)c3c(=S)nc[nH]c32)cc1,15.8% (inactive)
16,CC[C@]1(C(=O)OC)[C@H]2C(=O)N(Cc3ccccc3)C(=O)[C@H]2[C@H]2CN=C(SCc3ccccc3)N21,15.5% (inactive)
17,CCCCNC(=O)N(O)C1N(/N=C/c2ccccc2O)C(=S)SC1(C)C (stereo not drawn),26.7% (active)
18,Cc1ccc(-c2c3c(=O)n(C)c(=O)n(C)c3cn2-n2cnnc2)cc1,-0.74% (inactive)
19,Cc1cc(C(=O)N/N=C\C(Br)=C\c2ccccc2)c(C)o1,58.9% (active)
20,COc1ccc2[nH]c(=O)c(CN(Cc3nnnn3CCc3ccccc3)CC3CCCO3)cc2c1 (stereo not drawn),-9.61% (inactive)
21,Cc1nc(-c2ccc(F)cc2)c(CC(=O)Nc2cc(S(=O)(=O)N3CCCCC3)ccc2C)s1,16.7% (inactive)
22,CN(C(=O)c1cc2c(=O)n3ccccc3nc2s1)C1CCCCC1,116% (active)
23,N#CC1=C(SCc2ccc(C#N)cc2)N=C(N)C(c2nc(-c3ccccc3)cs2)C12CCCCC2 (stereo not drawn),2.61% (inactive)
24,CCOC(=O)c1cc2c(=O)n3ccccc3nc2n(CC(C)C)c1=NC(=O)c1c(-c2c(F)cccc2Cl)noc1C,-0.82% (inactive)
25,Cc1noc(C)c1-c1ccc2ncnc(NC(C)c3ccco3)c2c1 (stereo not drawn),40.9% (active)

row,Structure (SMILES),activation
1,O=C1[C@H]2[C@@H](c3ccc(F)cc3)N3C(=O)N(c4ccc(C(F)(F)F)cc4)C(=O)[C@@]3(Cc3ccccc3)[C@H]2C(=O)N1C1CCCCC1,26.3% (active)
2,CC(C)c1ccc(NS(=O)(=O)c2cn(C)c(=O)n(C)c2=O)cc1,13.1% (inactive)
3,COc1ccccc1C1=Nc2cccc3cccc(c23)N1,15.9% (inactive)
4,CC1CCc2sc3nc(N4CCN(CCO)CC4)n4ncnc4c3c2C1 (stereo not drawn),61.1% (active)
5,CC[C@]1(C(=O)OC)[C@H]2C(=O)N(Cc3ccccc3)C(=O)[C@H]2[C@H]2CN=C(SCc3ccc(C#N)cc3)N21,23.6% (active)
6,Cc1ccc(-n2c(C)cc(/C=C(\C#N)C(=O)NCC3CCCO3)c2C)cc1 (stereo not drawn),110% (active)
7,Cc1ccccc1Nc1c([N+](=O)[O-])ccc2nonc12,29.2% (active)
8,COc1cc(/C=N/Nc2nc3ccccc3s2)ccc1O,124% (active)
9,COC(=O)[C@@]1(C)[C@H]2C(=O)N(Cc3ccccc3)C(=O)[C@H]2[C@H]2CN=C(SCC3CC3)N21,29.2% (active)
10,COc1cccc(Nc2nc(N)c([N+](=O)[O-])c(NCc3ccco3)n2)c1,42% (active)
11,Cc1ccc(C2Nc3cccc4cccc(c34)N2)cc1,24.8% (active)
12,CC(C)(C)C(=O)c1cnc(Nc2ccccc2)s1,126% (active)
13,Fc1ccccc1/C=N/Nc1cc(N2CCCCC2)ncn1,118% (active)
14,O=C(N/N=C/C=C/c1ccco1)c1cccs1,82.6% (active)
15,COc1ccc(-c2csc(Nc3ccc(O)cc3)n2)cc1,107% (active)
16,CC1(C(=O)N/N=C/c2cc3c(cc2Br)OCO3)CC1(Br)Br (stereo not drawn),30.7% (active)
17,N#Cc1c(N)nc2c3c(sc(=N)c2c1N)NC(=O)CC3c1ccccc1Cl (stereo not drawn),25.4% (active)
18,O=C(NCCCn1ccnc1)c1cc(-c2ccccc2)on1,204% (active)
19,CCCCc1ccc(NC(=S)N2CCCC(CO)C2)cc1 (stereo not drawn),102% (active)
20,CCCNC(=O)c1c(Cl)cnn1-c1ccc(C)cc1,108% (active)
21,CN(C)[C@@H]1C(=O)C(C(N)=O)=C(O)[C@@]2(O)C(=O)C3=C(O)c4c(O)ccc(Cl)c4[C@@H](O)[C@H]3C[C@@H]12,25.7% (active)
22,O=C(Nc1ccc2c(c1)OCCO2)c1cnccn1,87.7% (active)
23,CCC(=O)NC(=Nc1nc2ccccc2s1)NC(=O)CC,129% (active)
24,Cc1c(-c2ccccc2)nc(N)c(C#N)c1-c1cccs1,23.3% (active)
25,COc1ccc(Cl)cc1NC(=O)CN(C)C(=O)CCCc1c[nH]c2ccccc12,16.9% (inactive)

row,Structure (SMILES),activation
1,Oc1ccccc1-c1cc(-c2ccc(Cl)cc2)n[nH]1,124% (active)
2,COc1ccc(N(CCC#N)S(=O)(=O)c2ccc(Cl)cc2)cc1,11.8% (inactive)
3,O=C1[C@H]2[C@@H](c3ccc(Cl)cc3)N3C(=O)N(c4cccc(F)c4)C(=O)[C@@]3(Cc3ccccc3)[C@H]2C(=O)N1C1CCCCC1,16.9% (inactive)
4,CCCCCOc1ccc(CSC2=NCCN2)cc1[N+](=O)[O-],79.1% (active)
5,O=C(NCc1ccco1)c1ccc(Cn2c(=O)c3sccc3n(Cc3ccc(F)cc3)c2=O)cc1,24.6% (active)
6,CN(C)CCNC(=O)c1ccc(Cl)c2cc3ccccc3nc12,-3.95% (inactive)
7,CC(C)CCC(C)NC(=O)c1ccc2nccnc2c1 (stereo not drawn),77% (active)
8,CC(Sc1nc2c([nH]c3ccccc32)c(=O)n1C)c1ccccc1 (stereo not drawn),22.8% (active)
9,C[C@@]12C(=O)N(c3cccc(Br)c3)C(=O)N1[C@H](c1ccc(Cl)cc1)[C@@H]1C(=O)N(C3CCCCC3)C(=O)[C@@H]12,0.25% (inactive)
10,Cc1cc(C)nc(S/C=C/C(=O)c2ccccc2)n1,-58.6% (inactive)
11,CCOC(=O)c1cc2cc(C)ccc2[nH]1,74.2% (active)
12,CC[C@@]12C(=O)N(c3ccccc3)C(=O)N1[C@H](c1ccc(Br)cc1)[C@@H]1C(=O)N(C(C)(C)C)C(=O)[C@@H]12,21.7% (inactive)
13,COc1ccc(-c2nnc(SCC(=O)c3cccs3)o2)c(OC)c1,88.6% (active)
14,COc1ccc(NC(=O)CSc2nc(SC)ns2)c(OC)c1,119% (active)
15,Cn1c(CCN2CCCCCC2)nc2cc(NC(=O)Nc3ccccc3)ccc21,122% (active)
16,CC(C)(C)N1C(=O)[C@H]2[C@@H](c3ccc(Br)cc3)N3C(=O)N(c4cccc(Cl)c4)C(=O)[C@@]3(C)[C@H]2C1=O,20.4% (inactive)
17,O=C(CN(c1cc(C(F)(F)F)ccc1Cl)S(=O)(=O)c1ccccc1)NCc1cccnc1,20.5% (inactive)
18,COc1ccc(/C=C/C(=O)Nc2ccc(C34CC5CC(CC(O)(C5)C3)C4)cc2)cc1OC,64.1% (active)
19,O=C1N=C(N2CCCC2)S/C1=C\c1cccc(Br)c1,60.8% (active)
20,c1ccc(-c2cc(-c3ccccc3)[nH]n2)cc1,129% (active)
21,Nc1ccc(C(=O)Nc2ccccc2N)cc1,54.8% (active)
22,O=C(Nc1nnc(S(=O)(=O)N2CCCCCC2)s1)c1cccc(Br)c1,31.3% (active)
23,CNc1nc(Nc2ccc(C)c(Cl)c2)nc(N)c1[N+](=O)[O-],159% (active)
